Screens from PubChem.
TRHR agonist: agonists of human TRH receptor. AID 493084. hit rate 0.18% among 360,000. TRHR cells, calcium flux fluo-8, FDSS agonist mode. activation, % at 2 µM; note: 0% is about no effect
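Steps: seed TRHR cells overnight; add fluo-8 no-wash Ca dye, RT 30 min–1.5 h; record 10 s baseline; pin-transfer compounds; monitor fluorescence 1 cycle/s for the agonist window. Calcium increases flag candidate agonists.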
D1 antag: blocks dopamine activation of the human D1 receptor | P21728 | HEK293 TREx D1 cells, calcium flux, dopamine EC80; stronger effect = lower value | activity change, negative = inhibition, % at 10 µM | hit rate 3.2% among 360,000 | AID 504652; in the data active = activity change below about -30%; note: % is set by controls: 0 for no effect and ±100 for the full control effect
Target sequence (P21728 whole entry, looked up): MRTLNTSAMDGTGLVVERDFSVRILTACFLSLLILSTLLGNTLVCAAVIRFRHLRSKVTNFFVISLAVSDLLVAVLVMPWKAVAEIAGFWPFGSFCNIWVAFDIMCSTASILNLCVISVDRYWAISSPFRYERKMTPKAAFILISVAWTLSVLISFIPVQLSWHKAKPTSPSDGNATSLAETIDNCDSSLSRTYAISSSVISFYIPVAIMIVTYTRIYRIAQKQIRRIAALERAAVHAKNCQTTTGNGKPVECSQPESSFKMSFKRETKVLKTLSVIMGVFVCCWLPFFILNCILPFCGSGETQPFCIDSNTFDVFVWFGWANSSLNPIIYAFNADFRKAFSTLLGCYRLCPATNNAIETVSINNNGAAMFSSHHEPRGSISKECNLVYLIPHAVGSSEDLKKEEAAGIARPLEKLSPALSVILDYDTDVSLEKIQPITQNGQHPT
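Antagonism measured as reduced calcium response to an EC80 dopamine addition following 180 s compound pre-read; cells were inducible HEK293 Trex D1 plated overnight at 30 C, read kinetically at 1 cycle/sec.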
TRHR PAM: allosteric enhancers of human TRH receptor; P34981; TRHR cells, fluo-8 calcium fluorescence, EC20 TRH enhancement; enhancement, % at 2 µM; hit rate 0.66% among 360,000; in the data active = enhancement above about 30%; note: 0% is about no effect
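TRHR-expressing cells loaded with fluo-8 calcium dye were read kinetically (ex 480/em 530) during compound addition, then stimulated with an EC20 of TRH (10 nM final). Enhancement of the Gq-mediated intracellular calcium response was scored.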
D1 ag: human D1 receptor agonism | P21728 | HEK293 T-REx D1 cells, calcium flux, agonist mode | activation, % at 2 µM | hit rate 1% among 360,000; note: 0% is about no effect
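Inducible HEK293 T-REx D1 cells, force-coupled to calcium signalling, were plated at 4000 cells/well with tetracycline and held overnight at 30 C. After no-wash calcium dye loading, compound-evoked calcium rise over 180 s flagged agonists.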
D1 PAM: human D1 dopamine receptor positive modulation; P21728; HEK293 TREx D1 cells, calcium flux, dopamine EC20 potentiation; potentiation, % at 10 µM; hit rate 0.036% among 360,000; in the data active = potentiation above about 30%; note: 0% is about no effect
* = called active by the depositor. Most compounds without a hit are left out; they make up all but 4.6% or so of the library. Cut-off read from the data, not from the text of the source, unless noted: active = activation above about 30%; inactive = the rest.

How did Cc1ccc(S(=O)(=O)Nc2cccnc2)cc1 do in these assays?
TRHR agonist: 2.9; D1 antag: 1.2; TRHR PAM: -3.7; D1 ag: 2.4; D1 PAM: -6.8

How did CSC1=C(C#N)C(c2ccccc2)C(C(C)=O)=C(C)N1 (stereo not drawn) do in these assays?
TRHR agonist: -0.3; D1 antag: 3.8; TRHR PAM: 9.9; D1 ag: 0.4; D1 PAM: 4.4

How did COc1ccc(S(=O)(=O)N(C)CC(=O)N2CCOCC2)cc1 do in these assays?
TRHR agonist: 0.6; D1 antag: -12.0; TRHR PAM: 5.6; D1 ag: -0.4; D1 PAM: -2.8

Results for COc1ccc(-c2cc(C(F)(F)F)n3nc(C(=O)Nc4cc(C(F)(F)F)ccc4Cl)cc3n2)cc1OC ?
TRHR agonist: -2.3; D1 antag: -7.4; TRHR PAM: 5.4; D1 ag: 0.0; D1 PAM: 2.2

Results for C=CCN1C(=O)/C(=c2\sc3nc(=O)c(Cc4ccccc4Cl)nn3c2=O)c2ccccc21 ?
TRHR agonist: 0.1; D1 antag: -7.4; TRHR PAM: -3.7; D1 ag: 1.8; D1 PAM: -1.9

How did Cc1ccc2nc3sc(C(=O)Nc4ccc(F)cc4)cc3cc2c1 do in these assays?
TRHR agonist: 0.7; D1 antag: 10.9; TRHR PAM: 2.1; D1 ag: 3.1; D1 PAM: 3.6

What do the screens show for `CCN(CC)S(=O)(=O)c1ccc(S(=O)(=O)N(Cc2ccccn2)Cc2ccco2)cc1`?
TRHR agonist: -0.6; D1 antag: -55.9*; TRHR PAM: 1.1; D1 ag: 30.6*; D1 PAM: -12.1

Results for CCOC(=O)Cc1csc(NC(=O)CN(C)S(=O)(=O)c2cccc3cccnc23)n1 ?
TRHR agonist: 0.0; D1 antag: -46.0*; TRHR PAM: -1.0; D1 ag: 4.7

How did CC(C)C(=O)N1CCN(c2ccc(NC(=O)COc3ccccc3[N+](=O)[O-])cc2)CC1 do in these assays?
TRHR agonist: 0.5; D1 antag: -31.2*; TRHR PAM: -3.2; D1 ag: 11.8; D1 PAM: -7.2

What do the screens show for `Cc1occc1C(=O)/C(C#N)=C/c1ccc(O)c(Br)c1`?
TRHR agonist: 18.4; D1 antag: -15.8; TRHR PAM: 8.0; D1 ag: 45.2*

How did COc1ccc(-c2cc3c(=O)n(CC(=O)Nc4ccc(Br)c(C)c4)ccn3n2)cc1OC do in these assays?
TRHR agonist: 0.3; D1 antag: 8.4; TRHR PAM: -5.4; D1 ag: -0.5; D1 PAM: -0.7

Results for COc1ccc(-c2c3c(cc(C)[n+]2[O-])oc2ccc(OC)cc23)cc1 ?
TRHR agonist: 0.0; D1 antag: -30.4*; TRHR PAM: 5.2; D1 ag: 2.3; D1 PAM: 2.0

Results for COc1ccc(Cl)cc1NC(=S)N1CCCCCC1 ?
TRHR agonist: -0.2; D1 antag: -2.5; TRHR PAM: 40.1*; D1 ag: 1.1; D1 PAM: 0.5

Results for COc1ccccc1NS(=O)(=O)c1cccc(C(=O)NNC(=O)c2ccc(=O)[nH]c2)c1 ?
TRHR agonist: 0.1; D1 antag: -31.9*; TRHR PAM: -3.3; D1 ag: 6.1

Results for COc1cc(Cl)c(C)cc1NC(=O)CNC(=O)Cn1ccc2ccccc2c1=O ?
TRHR agonist: -0.2; D1 antag: -3.9; TRHR PAM: 1.4; D1 ag: 1.0; D1 PAM: 0.0

How did O=C(Nc1ccc(F)c(Cl)c1)N1CCC(CN2CCc3ccccc3C2)CC1 do in these assays?
TRHR agonist: 0.2; D1 antag: -13.6; TRHR PAM: -4.7; D1 ag: 4.8; D1 PAM: -3.8

Results for Cc1ccc(N=C2SC(C(=O)O)CC(=O)N2C)cc1C (stereo not drawn) ?
TRHR agonist: 0.7; D1 antag: -4.7; TRHR PAM: 34.4*; D1 ag: 1.4; D1 PAM: 6.9

How did Cc1ccccc1OCC(=O)Nc1ccc(S(=O)(=O)N(Cc2ccccc2)c2ccccc2)cc1 do in these assays?
TRHR agonist: 1.2; D1 antag: -50.5*; TRHR PAM: -3.1; D1 ag: 4.5; D1 PAM: 0.9

How did O=C(c1c[nH]c2ccccc12)C(Cl)c1ccccc1 (stereo not drawn) do in these assays?
TRHR agonist: -1.9; D1 antag: -38.9*; TRHR PAM: 5.1; D1 ag: 18.2; D1 PAM: -0.7
